In PMC4336329 (PLoS ONE, 2015):
Screen size: about 310,000 compounds; about 14,000 (4.5%) showed an effect of 50% or more. Effects have a minus sign here. The sample holds strong results, similar compounds and a random draw of the others, so the mix is not that of the screen.

target: human ether-à-go-go-related gene (hERG) potassium channel (human, UniProt Q12809); assay: primary screen, population patch clamp on CHO cells stably expressing hERG; higher = less effect of the substance
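Further: peak tail current of the secondary pulse compared with the same well before compound.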

human ether-à-go-go-related gene (hERG) potassium channel, sequence (Q12809 whole entry, looked up): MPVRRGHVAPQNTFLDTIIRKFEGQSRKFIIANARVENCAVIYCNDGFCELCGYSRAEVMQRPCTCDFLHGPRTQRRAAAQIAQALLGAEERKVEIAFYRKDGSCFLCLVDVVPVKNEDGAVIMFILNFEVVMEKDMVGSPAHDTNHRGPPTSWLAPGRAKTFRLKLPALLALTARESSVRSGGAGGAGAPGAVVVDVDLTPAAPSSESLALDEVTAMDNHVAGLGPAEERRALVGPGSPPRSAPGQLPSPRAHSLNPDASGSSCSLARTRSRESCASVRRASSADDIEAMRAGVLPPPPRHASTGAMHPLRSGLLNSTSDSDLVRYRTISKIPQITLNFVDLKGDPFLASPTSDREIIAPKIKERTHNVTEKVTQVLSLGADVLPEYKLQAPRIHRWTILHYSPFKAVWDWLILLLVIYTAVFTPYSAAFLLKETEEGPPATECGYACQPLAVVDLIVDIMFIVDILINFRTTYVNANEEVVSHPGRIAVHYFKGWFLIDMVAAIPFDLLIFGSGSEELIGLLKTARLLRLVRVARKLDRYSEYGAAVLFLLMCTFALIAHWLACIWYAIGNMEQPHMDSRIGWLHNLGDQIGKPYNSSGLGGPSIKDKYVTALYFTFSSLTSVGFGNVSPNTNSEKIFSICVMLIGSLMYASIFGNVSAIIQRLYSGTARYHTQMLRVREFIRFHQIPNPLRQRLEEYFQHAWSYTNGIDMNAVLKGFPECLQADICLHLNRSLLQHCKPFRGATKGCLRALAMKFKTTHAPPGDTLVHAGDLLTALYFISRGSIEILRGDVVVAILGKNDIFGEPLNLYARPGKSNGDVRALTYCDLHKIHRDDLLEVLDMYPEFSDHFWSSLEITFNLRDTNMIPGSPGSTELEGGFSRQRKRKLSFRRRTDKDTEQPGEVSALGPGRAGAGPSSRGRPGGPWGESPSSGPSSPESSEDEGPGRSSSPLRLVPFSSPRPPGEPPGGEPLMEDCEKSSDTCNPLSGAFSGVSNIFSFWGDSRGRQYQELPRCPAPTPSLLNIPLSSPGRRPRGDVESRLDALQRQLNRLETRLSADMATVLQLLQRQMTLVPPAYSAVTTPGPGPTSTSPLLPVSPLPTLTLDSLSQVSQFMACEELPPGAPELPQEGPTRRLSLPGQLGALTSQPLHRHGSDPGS

SMILES	hERG current change (%, negative = inhibition) at 10uM
CC1CC(C)CN(CC(O)COCc2ccccc2)C1.Cl (stereo not shown)	-7.79%
Cc1ccc(S(=O)(=O)NCc2ccccc2C)cc1	11.6%
COc1ccc(CCN(C)CCC(=O)Nc2c(C)cc(C)cc2C)cc1OC	-58.8%
C/C=C/c1ccc(OCC(O)CNCCc2ccc(OC)cc2)c(OC)c1.O=C(O)C(=O)O (stereo not shown)	-73.4%
COc1ccc(C(=O)NCC(C)NC(=O)c2ccc(OC)c(OC)c2)cc1OC (stereo not shown)	13.8%
Cc1ccc(NC(=O)c2sc3nc4c(c(-c5ccco5)c3c2N)CCC4)cc1	11.6%
Cc1csc(=O)n1CC(=O)OCC(=O)c1ccc(Br)cc1	-14%
Cc1cccnc1NC(=O)CNC(=O)C12CC3CC(CC(Cl)(C3)C1)C2	13%
Cc1cc(NC(=S)N(CCN2CCOCC2)Cc2ccccc2F)ccc1Cl	24.1%
N#C/C(=C/c1ccc(N2CCCCCC2)o1)c1ccc(Cl)cc1	-3.68%
O=[N+]([O-])c1cccc(N(CC2CO2)S(=O)(=O)c2ccccc2)c1 (stereo not shown)	-5.4%
Cn1cc(Br)c(C(=O)NNC(=O)Cc2ccc(Cl)cc2)n1	3.6%
COC/C=C/C1=CC2=CC(=O)C(C)(OC(=O)c3cnc4ccccc4n3)C(=O)C2=CN1Cc1ccco1 (stereo not shown)	0.0609%
COc1ccccc1-n1ccnc(SCC(=O)NCc2ccccc2Cl)c1=O	8.39%
O=C(c1cccn2c(=O)c3cc(Br)ccc3nc12)N1CCN(c2ccccn2)CC1	-33.6%
Cc1cc(C)cc(NC(=O)N2CCCC2C(=O)Nc2ccc(-n3cnnn3)cc2)c1 (stereo not shown)	-54.1%
CC(C)(O)C#Cc1ccc(CN2CCN(CCc3ccccc3)C(CCO)C2)s1 (stereo not shown)	-30.7%
CN1CCN(c2ccc(S(=O)(=O)N3CCCCC3)cc2NC(=O)c2ccc(C#N)cc2)CC1	-41.7%
COc1cccc(C2C3(C#N)C(N)=NC(OC)(OC)C23C#N)c1 (stereo not shown)	9.01%
CN(C)S(=O)(=O)c1cccc(NC(=O)COC(=O)CNC(=O)c2cccc([N+](=O)[O-])c2)c1	-39.6%
CC(C)c1cc(CNC(=O)C2CCC(=O)N(CCc3ccc(Cl)cc3)C2)on1 (stereo not shown)	-68.1%
Cc1cc(C)n(-c2nc(NCCCN(C)C)c3c4c(sc3n2)COC(C)(C)C4)n1	-14.1%
O=C(c1ccc(Cl)c(S(=O)(=O)N2CCCCC2)c1)N1CCN(c2ccccc2)CC1	-26.5%

SMILES	hERG current change (%, negative = inhibition) at 10uM
CCN1CCN(c2ccc(NC(=O)COc3ccc([N+](=O)[O-])cc3)cc2)CC1	-54.3%
CC(NC1c2ccccc2-c2ccccc21)c1ccccc1 (stereo not shown)	9.54%
O=C(C1CCC(=O)N(C2CCCC2)C1)N1CCN(c2ccc(Cl)cc2)CC1 (stereo not shown)	-61%
CCOc1cccc(=O)c2c(C)n(-c3ccc(C(=O)O)cc3)c(C)c12	32%
CCN(CC)CCOC(=O)c1ccc(NC(=S)NC(=O)/C=C/c2ccco2)cc1	-0.561%
CCCCN(C)C1CCN(C(=S)Nc2ccc(OCC)cc2)CC1	-76.7%
O=C(COc1ccc2ccccc2c1)N1CCN(Cc2ccncc2)CC1.O=C(O)C(=O)O	-33.9%
C=CCOc1ccc(CNc2ccc3[nH]c(=O)[nH]c3c2)cc1	1.57%
c1cncc(-c2ccnc3ncnn23)c1	-4.79%
CCn1c2ccccc2c2cc(NC(=O)c3cccc([N+](=O)[O-])c3C)ccc21	7.76%
Cc1c(NS(=O)(=O)c2cccc(C(=O)NCc3ccncc3)c2)c(=O)n(-c2ccccc2)n1C	6.38%
C#CCNC(=O)C1=C[C@H](c2coc3ccccc3c2=O)C[C@H](OCCCCO)O1	-45%
CCOc1ccccc1OCCN1CCCC1	9.51%
Cl.OC(CNCCCN1CCCCC1)COc1ccccc1 (stereo not shown)	-4.25%
COc1ccc(C2=NO[C@@H]3C(=O)N(Cc4ccccc4)C(=O)[C@H]23)cc1OC	-1.95%
Cc1oc(-c2cccs2)nc1CN1CCC(c2ccccc2)CC1	-66.5%
Cn1c(N2CCOCC2)cc(=O)n(C)c1=O	-18.2%
Oc1ccc(/C(Cc2ccccn2)=N\Nc2ccccc2)c(O)c1	8.76%
Cc1onc(-c2ccccc2)c1C(=O)c1ccccc1	3.87%
CC1CCN(CC(O)COCCOc2ccc(Br)cc2)CC1.Cl (stereo not shown)	-64.3%
Cn1c(=O)c2c(SC3CCCC3)nc(C3CC3)nc2n(C)c1=O	18.8%
CCSCc1nnc(SCC(=O)Nc2cccc(C(C)=O)c2)n1C	11.9%
O=C(N/N=C/c1cn(-c2ccccc2)nc1-c1cccnc1)c1ccccc1	-60.7%

SMILES	hERG current change (%, negative = inhibition) at 10uM
N#CC(c1ccc(Cl)cc1)c1ccc2c(C(F)(F)F)cc(C(F)(F)F)nc2n1 (stereo not shown)	6.7%
COc1cc(CNCc2ccccn2)ccc1OCc1ccc(Cl)c(Cl)c1.Cl	-51.2%
CCc1ccc(CNCc2ccc(OCC(O)CN(C)Cc3ccccc3)cc2)nc1 (stereo not shown)	-17.4%
O=C(NCC1CCCO1)c1cccc(Oc2ccc([N+](=O)[O-])cc2Cl)c1 (stereo not shown)	-72.6%
O=C(COC(=O)CNC(=O)c1sc2ccccc2c1Cl)Nc1cc(Cl)cc(Cl)c1	-54.7%
Cc1ccc2nc(SCC(=O)N3CCN(C(=O)c4ccco4)CC3)[nH]c2c1	-35.3%
N#Cc1ccc(-c2csc(-c3ccno3)n2)cc1	-14.6%
CCN1C(=O)/C(=C/C2=Cc3ccccc3OC2C)SC1=S (stereo not shown)	14.7%
CCOc1ccc(Br)cc1C(=S)N1CCCC1	9.29%
COc1cc(CN2CCC(C(=O)N3CCN(c4ccccc4F)CC3)CC2)cc(OC)c1O.O=C(O)C(=O)O	-3.74%
COc1cccc(C(=O)C2CCCN(C3CCOCC3)C2)c1 (stereo not shown)	-50.4%
c1csc(-c2nnc(N3CCOCC3)c3ccccc23)c1	-32.1%
Cc1cc(C(=O)NC(C)c2ccccc2)c2cc(F)ccc2n1 (stereo not shown)	3.06%
COc1cc2c(cc1OC)CN(C(=S)Nc1ccccc1)CC2	-7.19%
CCOC(=O)C1=C(c2ccccc2)Nc2ncnn2C1c1ccccn1 (stereo not shown)	13.6%
CCN(CC(=O)Nc1ccccc1Br)Cc1nc2ccccc2c(=O)[nH]1	-22.3%
O=C(CNC(=O)c1ccccc1)Oc1cccc(Cl)c1	17.8%
O=C(Nc1ccc(Oc2ccccc2)cc1)C1CCN(c2c3c(nc4ncnn24)CCC3)CC1	-55.6%
c1ccc(-c2nc(-n3ccnc3)nc(-n3ccnc3)n2)cc1	-69.4%
Cc1ccc(C)c(NS(=O)(=O)c2ccc(OCC(=O)N3CCOCC3)cc2)c1	-7.34%
CC1CCCCN1C(=O)COC(=O)c1cccc(NS(=O)(=O)c2ccccc2)c1 (stereo not shown)	0.629%
O=C(NCCCN1CCOCC1)NC12CC3CC(CC(C3)C1)C2	1.72%
CCCc1nnc(NC(=O)CC(C)c2ccccc2)s1 (stereo not shown)	2.66%

SMILES	hERG current change (%, negative = inhibition) at 10uM
Cl.Fc1ccc(CCNCc2ccccc2Cl)cc1	1.24%
O=C(Nc1ccc2c(c1)OCO2)Oc1ccccc1	-7.16%
O=C(Cn1c(=O)cnc2ccccc21)NNC(=O)c1ccccc1Cl	4.84%
CCOCCCn1c(SCC(=O)Nc2ccccc2)nc2ccccc2c1=O	-29.4%
CCOC(=O)C(C(=O)OCC)C(C)(C)/C(C)=N\Nc1ccc([N+](=O)[O-])cc1[N+](=O)[O-]	-40.8%
Cc1ccc(N(CC(=O)N2CCN(Cc3ccccc3)CC2)S(C)(=O)=O)cc1C	-7.28%
C=CCn1c(SCc2ccc([N+](=O)[O-])cc2)nnc1C(C)NC(=O)c1ccccc1 (stereo not shown)	-54.5%
COc1ccc(NC(=O)Cn2nnc(-c3ccccc3NC(=O)c3ccco3)n2)cc1	-12.8%
Cc1cccc(OCC(=O)NCCCNC(=O)c2ccc(C)nc2)c1	17.9%
CCCCCCCCN1[C@@H](CC(=O)OC)c2cc(C(F)(F)F)ccc2S1(=O)=O	1.99%
CC(=O)Nc1ccc(S(=O)(=O)NC2=NCN(C)CN2)cc1	2.76%
CC(C)N(CCCNC(=O)c1ccc(CS(=O)(=O)c2c(Cl)cccc2Cl)o1)Cc1ccccc1	-67.7%
CC(C)(C)OC(=O)N1CC(O)CC1C(=O)OCC(=O)c1ccccc1 (stereo not shown)	5.86%
O=C(Nc1cccnc1)c1ccccc1NS(=O)(=O)c1ccc(F)cc1	-11.5%
C(=N\Nc1nncc2ccccc12)/c1ccccc1	1.52%
COC(=O)C1=CN(c2cc(C)cc(C)c2)C=C(C(=O)OC)C1c1ccc(OC)c(O)c1	10.9%
Cc1ccc2cc(CCNC(=O)c3ccc4c(c3)OCO4)c(=O)[nH]c2c1C	4.17%
O=C(Nc1ncnc2sc3c(c12)CCC3)c1ccco1	-4.5%
Cc1c(Cl)c([N+](=O)[O-])nn1CCCC(=O)Nc1ccc(Cl)cc1Cl	-45.1%
CC(C)(C)C(=O)NC1CCN(C(=O)N2CCCC2)CC1	10.2%
Cc1csc(NC(=O)CSc2nnc(-c3ccncc3)n2C)n1	-17.5%
Cc1ccc(CNC(=O)c2ccc(Cl)c(S(=O)(=O)N3CCCCC3)c2)cc1	-27.3%
